# Assay results taken from ChEMBL document CHEMBL4513154, “CO-ADD screening of Jain University (India) compounds”.
# The whole screen tested about 23,000 compounds, of which about 30 (0.1%) showed an effect of 50% or more. The full list was thinned out, with strong results kept by preference. Potency and affinity values are given separately.
# System: Pseudomonas aeruginosa
# Settings: Concentration 32 ug.mL-1; ASSAY_TEST Inhibition of Bacterial Growth; detection method Absorption (OD600); MEDIA CAMHB; plate type 384well; NBS; CORNING #3640; time 18 hr
row,SMILES,Inhibition [%]
1,CCc1ccc(Nc2nc(N)c(-c3nc4ccccc4c(=O)n3-c3ccccc3)s2)cc1,12.66
2,N=C(Nc1ccccc1)c1cscn1,1.73
3,N=C(Nc1ccccc1Cl)c1cscn1,77.11
